From PubChem
Pf growth 96h = inhibits malaria parasite growth, 96 h; P. falciparum luciferase reporter growth, 96 h; Potency, µM (highest dose often 28.7 µM), inactives show at the top dose activity change, negative = inhibition, most hits filed as inhibitors; actives 6.9% (n = 320,000); AID 504834; active = well fitted inhibition curve with a large enough effect; inconclusive = small, poorly fitted or top-dose-only effect, or another doubt; inactive = no such curve, though single readings can be large or run the other way; also: potency is read from the fitted curve at half-maximal effect; % is scaled to controls: 0 for no effect and ±100 for the full control effect
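Luminescence readout: decreased luciferase signal marks inhibited growth of reporter-expressing P. falciparum in infected red cells (2% hematocrit, 0.05% parasitemia final), exposed to compound two generations (96 h, 37 C, 5% CO2).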
Pf growth 48h = inhibits P. falciparum growth in the first generation, 48 h; P. falciparum luciferase growth in erythrocytes, 48 h; actives 5.9% (n = 310,000); Potency, µM (titrated, usually from 28.7 µM), for the others: top-dose activity change, negative = inhibition, most hits filed as inhibitors; active = well fitted inhibition curve with a large enough effect; inconclusive = small, poorly fitted or top-dose-only effect, or another doubt; inactive = no such curve, though single readings can be large or run the other way; also: potency is read from the fitted curve at half-maximal effect; % is scaled to controls: 0 for no effect and ±100 for the full control effect
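Cell-based growth assay: transgenic P. falciparum expressing firefly luciferase, cultured in red cells within RPMI 1640 containing 0.5% w/v Albumax, 24 mM bicarbonate and gentamycin. A drop in luciferase activity indicates inhibition.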
Shiga toxin inh = Shiga toxin inhibition. actives 9.2% (n = 290,000). AID 2315. Vero cells, Shiga toxin protein synthesis inhibition reporter. inhibition, % at 38.7 µM; in the data active = inhibition mostly above about 28%, no sharp cut-off; inactive = mostly below about 43%; also: 0% is about no effect
Cycloheximide cs = affects cycloheximide protein synthesis inhibition readout, counter-screen. actives 12% (n = 300,000). max response, %. cell reporter, cycloheximide protein synthesis inhibition counterscreen; in the data active = max response mostly above about 13%, no sharp cut-off; inactive = mostly below about 14%; also: read at 38.3 µM for the half of the compounds with a filed dose; 0% is about no effect
SARS PLpro yeast = SARS-CoV PLP inhibition in yeast; Potency, µM (series often up to 32.9 µM), for inactives: at the highest dose activity, positive = growth rescue, most hits filed as activators; S. cerevisiae expressing SARS-CoV PLpro, growth rescue; actives 0.19% (n = 330,000); also: potency is read from the fitted curve at half-maximal effect; 0% is about no effect; nearly all actives have a fitted effect of over 55% in size
NS1 inh = influenza NS1 inhibition | actives 0.4% (n = 270,000) | Potency, µM (doses to about 46.1 µM), for the others: top-dose activity, positive = more growth; also: potency is read from the fitted curve at half-maximal effect; actives are rising curves; nearly all actives have a fitted effect of over 50% in size
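Compounds were scored for reversing the slow growth caused by influenza A NS1 in S. cerevisiae, measured by optical density at 600 nm. Assay medium contained 2% galactose at pH 6.0; NS1-free yeast of the same strain were the positive control.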
Numbers without * were called inactive; ? = inconclusive; / = no result given; [ ] = another dose, or the depositor's remark. Compounds with a hit are over-represented: about 21% of the library has one in this group of screens. Unless noted, calls follow the shape of the full dose curve.

SMILES	Pf growth 96h	Pf growth 48h	Shiga toxin inh	Cycloheximide cs	SARS PLpro yeast	NS1 inh
CCOC(=O)c1nc2ccccc2s1	13%	90%	61*	27*	3%	-12%
CN(C)S(=O)(=O)N1CCN(C(=O)c2cccs2)CC1	/	-1%	14	1	4%	8%
N#Cc1ccccc1NC(=O)COC(=O)/C=C/c1cn(-c2ccccc2)nc1-c1ccc(Cl)cc1	8%	2%	16	4	-1%	-3%
COc1ccc2c(c1OC)C(=O)N1C2SC(C)(C)[C@H]1C(=O)NC(C)C (some centres undefined)	6%	16%[0.00184 µM]	-8	-2	5%	-1%
Cc1ccc(N2C(=O)C(Cl)=C(NCc3ccccc3)C2=O)c(C)c1	50%	2%	50	13	-27%	-78%
COc1cccc(NC(=O)CN2C(=O)CSc3ccc(S(=O)(=O)N4CCCCC4)cc32)c1	58%	?	-2	15	-2%	16%
COCCCN1CN=C(NS(=O)(=O)c2ccc(C)cc2)NC1	-1%	2%	-3	-6	-6%	0%
C=CCn1c(=S)[nH]c2cc(C(=O)N3CCN(c4ccccc4OC)CC3)ccc2c1=O	?	?	/	/	0%	/
O=C(CSc1ncn(-c2ccccc2)n1)N1CCc2ccccc21	10µM*	21%	-7	-2	-5%	-7%
Cc1cc(C(=O)N/N=C/c2c[nH]c3ccccc23)cs1	10%	35%	64*	42*	8%	-2%
S=C(NCc1ccccn1)Nc1ccc(Cl)c(Cl)c1	?	?	16	28	-16%	-2%
Cc1ccc(/C=N/n2c(-c3cccnc3)n[nH]c2=S)s1	-43%	13%	7	-3	-1%	?
CCOC(=O)C1CCCN(C(=O)CCn2nnnc2CN2CCOCC2)C1 (centres undefined)	6%	42%	-5	8	0%	2%
CC(=O)c1ccc(N2CCN(C(=O)c3ccc(Cn4c(=S)[nH]c5ccc(N6CCOCC6)cc5c4=O)cc3)CC2)cc1	68%	?	59*	15	0%	/
C=CCOc1ccc(Br)cc1CNCC	-1%	1%	2	-4	0%	/
Cc1ccc(-c2cc(C(=O)Nc3cc(C)on3)c3ccccc3n2)c(C)c1	?	?	13	13	-25%	-33%
CC1CCCCN1C(=O)c1ccc(C(=O)N2CCCCC2C)cc1 (centres undefined)	?	-3%	-17	10	6%	4%
Cc1ccc(N/N=C(\C#N)C(=N)N2CCCCC2)cc1	-21%	216%	82*	46*	-1%	-4%
CC(=O)Nc1ccccc1C(=O)C(=O)Nc1ccc(Cl)cc1	28%	69%	75*	17*	-1%	/
Cc1cc(C)nc(N2CCCC(C(=O)Nc3cccc(Cl)c3)C2)n1 (centres undefined)	-4%	?	7	-9	0%	8%
CCc1ccc(CCC(=O)Nc2nccs2)o1	/	31%	60*	34*	-10%	-2%
COCCN1Cc2cccc(C(=O)Nc3ccc4c(c3)OCCO4)c2C1=O	-12%	/	65*	31*	8%	-18%
CCOC(=O)c1[nH]cnc1C(=O)Nc1ccc(Cl)cc1	?	-10%	-6	-2	0%	1%
COc1cc(C2NC(=O)N(C)C3=C2C(=O)CCC3)cc(OC)c1OC (centres undefined)	-1%	1%	-4	-1	4%	-5%
O=C(N/N=C/c1cccc2ccccc12)c1cccs1	4%	12%	87*	73*	0%	4%
SMILES	Pf growth 96h	Pf growth 48h	Shiga toxin inh	Cycloheximide cs	SARS PLpro yeast	NS1 inh
CN(CC(=O)Nc1ccc(N2CCOCC2)cc1)C(=O)CCc1cc(C(C)(C)C)c(O)c(C(C)(C)C)c1	9.3µM*	3.3µM*	/	/	-3%	/
Fc1ccc(Nc2ccc(-c3ccc(F)cc3)nn2)cc1	0%	19%	63*	50*	-1%	-6%
O=C(N/N=C/c1ccccn1)c1sc2ccccc2c1Cl	?	?	89*	44*	-6%	-72%
O=C(COc1ccc2c(c1)CCC2)N1CCc2ccccc21	-17%	/	98*	43*	0%	-20%
O=C1C(Cc2ccccc2)Nc2ncnc(N3CCc4ccccc4C3)c2N1Cc1ccc(Br)cc1 (centres undefined)	13µM*	10µM*	/	/	0%	/
Cc1cc(N2CCN(c3ccccc3)CC2)nc2ccccc12	0%	13%	51	10	-3%	-13%
COc1ccccc1C(=O)NC(=O)CSc1nncn1C	19%	?	/	/	1%	/
Clc1ccc(CSc2ncn(-c3ccccc3)n2)cc1	-18%	-12%	-7	31*	-30%	-5%
CCC(C)C(NC(=O)C(C)NC(=O)CNC(=O)OC(C)(C)C)C(N)=O (centres undefined)	30%	3%	-14	-2	-1%	0%
CC1CCN(CCOCCOc2ccc(Cl)cc2Br)CC1	6.6µM*	?	-33	-4	-4%	-10%
CCOC(=O)c1c(CNc2ccncc2)n(C)c2cc(Br)c(O)cc12	0%	0.33µM*	-7	-1	-1%	/
Cc1cccc(C(=O)N2CCC(=O)N(C(COCc3ccccc3)Cc3ccccc3)CC2)c1 (centres undefined)	13µM*	-23%	-22	-3	?	-9%
CN(C(=O)CS(=O)(=O)c1cn(CC(=O)N2CCCCC2)c2ccccc12)c1ccccc1	?	?	12	0	1%	13%
O=c1c(-c2ccc3c(c2)OCCO3)coc2c(CN3CCOCC3)c(O)ccc12	12µM*	-30%	33*	39*	2%	-3%
C=CCNC(=O)c1ccc(-c2nc(-c3ccc(Cl)c(Cl)c3)cs2)cc1	?	?	-5	-3	0%	6%
CCCSc1sc(C(=O)OC)c(-c2cccs2)c1C#N	10µM*	10µM*	-1	1	1%	-3%
Cc1cc(C)n2nc(C(=O)N/N=C/c3ccccc3Cl)nc2n1	-20%	-5%	18	7	0%	4%
CC12CCC=CC1C(c1ccc(F)c(/C=C/c3ccccc3)c1)N(Cc1ccccc1)C2=O (centres undefined)	/	/	43	22	/	/
Nc1c(C(=O)Nc2ccccc2)sc2ncc([N+](=O)[O-])cc12	32%	16%	7	12	2%	4%
CCOC(=O)c1ccc(NC(=O)c2ccccc2C)cc1	-26%	19%	86*	53*	-30%	-46%
O=C(O)c1cccc(-c2ccc3c(c2)OCO3)c1	3.7µM*	7%	3	10	-3%	-66%
COc1cc(NC(=O)c2ccccc2Cl)c(OC)cc1NC(=O)CN1CCCCC1	1.9µM*	51%	-5	-2	1%	1%
O=C(COC(=O)C1(c2ccc(F)cc2)CCCC1)NC1CC1	-21%	/	-12	-3	8%	-1%
COc1ccc(/C=N/Nc2nc3ccccc3[nH]2)c(OC)c1OC	4.1µM*	?	141*	41*	-2%	1%
